Assay results: PubChem BioAssay AID1159580 (chemical genetic matrix, 2015)
Among all 5,500 compounds or so, about 2,000 (36%) were called active. Inconclusive results (about 18%) are left out. The list shows a part of the results. A number with no mark means an inactive call. No stated cut-off is given here; in the data, active means normalized growth mostly below about 0.91 (no sharp cut-off); inconclusive means no clear call, values can overlap the other calls; inactive means mostly above about 0.92.

Test: chemical genetic growth profiling, strain panel (AID 1159580);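 further: tested at 20 µM; growth read once vehicle control cultures reached saturation at 30 °C; 1 = growth at the plate median or of vehicle wells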
Details: S. cerevisiae deletion strains, growth OD

COc1cc(C(=O)O)c2c(c1C)OC(=O)c1c(C)cc(O)c(C=O)c1O2
normalized growth (locus YBR021W, strain FUR4, stronger effect = lower value): 0.989
normalized growth (locus YBR229C, strain ROT2, stronger effect = lower value): 0.997
normalized growth (locus YCL029C, strain bik1, stronger effect = lower value): 1
normalized growth (locus YDL035C, strain GPR1, stronger effect = lower value): 0.977
normalized growth (locus YDL074C, strain BRE1, stronger effect = lower value): 0.943
normalized growth (locus YDL101C, strain DUN1, stronger effect = lower value): 1
normalized growth (locus YDL134C, strain PPH21, stronger effect = lower value): 0.986
normalized growth (locus YDL185W, strain tfp1, stronger effect = lower value): 0.93
normalized growth (locus YDL192W, strain arf1, stronger effect = lower value): 0.991
normalized growth (locus YDR101C, strain arx1, stronger effect = lower value): 1.01
normalized growth (locus YDR150W, strain NUM1, stronger effect = lower value): 0.997
normalized growth (locus YDR162C, strain NBP2, stronger effect = lower value): 0.969
normalized growth (locus YDR318W, strain mcm21, stronger effect = lower value): 1.01
normalized growth (locus YDR388W, stronger effect = lower value): 0.986
normalized growth (locus YDR502C, strain sam2, stronger effect = lower value): 1
normalized growth (locus YEL061C, strain CIN8, stronger effect = lower value): 0.993
normalized growth (locus YER110C, stronger effect = lower value): 0.969
normalized growth (locus YER155C, strain BEM2, stronger effect = lower value): 1.02
normalized growth (locus YER167W, strain BCK2, stronger effect = lower value): 1.01
normalized growth (locus YGL078C, strain dbp3, stronger effect = lower value): 0.954
normalized growth (locus YGL086W, strain mad1, stronger effect = lower value): 0.986
normalized growth (locus YGL248W, strain PDE1, stronger effect = lower value): 1.01
normalized growth (locus YGR135W, strain pre9, stronger effect = lower value): 0.988
normalized growth (locus YGR252W, strain gcn5, stronger effect = lower value): 1.05
normalized growth (locus YHR079C, strain IRE1 (second series), stronger effect = lower value): 0.988
normalized growth (locus YHR094C, strain hxt1, stronger effect = lower value): 0.989
normalized growth (locus YHR129C, strain ARP1, stronger effect = lower value): 1
normalized growth (locus YHR200W, strain rpn10, stronger effect = lower value): 0.994
normalized growth (locus YIL066C, strain RNR3, stronger effect = lower value): 0.998
normalized growth (locus YIL073C, strain SPO22, stronger effect = lower value): 0.948
normalized growth (locus YIL125W, strain kgd1, stronger effect = lower value): 0.927 (active)
normalized growth (locus YIR030C, strain dcg1, stronger effect = lower value): 0.983
normalized growth (locus YJL095W, strain BCK1, stronger effect = lower value): 0.998
normalized growth (locus YJL134W, strain LCB3, stronger effect = lower value): 0.996
normalized growth (locus YJL168C, strain set2, stronger effect = lower value): 0.972
normalized growth (locus YJL187C, strain SWE1 (second series), stronger effect = lower value): 0.969
normalized growth (locus YKL009W, strain mrt4, stronger effect = lower value): 0.974
normalized growth (locus YKL068W, stronger effect = lower value): 0.928 (active)
normalized growth (locus YKL085W, strain MDH1 (second series), stronger effect = lower value): 0.911 (active)
normalized growth (locus YKL085W, strain MDH1, stronger effect = lower value): 0.911 (active)
normalized growth (locus YKR001C, strain vps1, stronger effect = lower value): 0.971
normalized growth (locus YLR039C, strain RIC1, stronger effect = lower value): 0.929
normalized growth (locus YLR058C, strain SHM2, stronger effect = lower value): 1.01
normalized growth (locus YLR102C, strain apc9, stronger effect = lower value): 0.984
normalized growth (locus YLR268W, strain sec22, stronger effect = lower value): 0.956
normalized growth (locus YLR371W, strain rom2, stronger effect = lower value): 0.955
normalized growth (locus YLR418C, strain cdc73, stronger effect = lower value): 0.939
normalized growth (locus YML016C, strain PPZ1, stronger effect = lower value): 0.986
normalized growth (locus YML032C, strain rad52, stronger effect = lower value): 0.996
normalized growth (locus YML124C, strain tub3, stronger effect = lower value): 0.998
normalized growth (locus YMR078C, strain ctf18, stronger effect = lower value): 0.975
normalized growth (locus YMR223W, strain ubp8, stronger effect = lower value): 0.984
normalized growth (locus YMR263W, strain SAP30, stronger effect = lower value): 0.991
normalized growth (locus YMR307W, strain GAS1, stronger effect = lower value): 0.923
normalized growth (locus YNL067W, strain RPL9B, stronger effect = lower value): 0.997
normalized growth (locus YNL128W, strain TEP1, stronger effect = lower value): 0.955
normalized growth (locus YNL233W, strain BNI4, stronger effect = lower value): 1.01
normalized growth (locus YNL250W, strain rad50, stronger effect = lower value): 0.919
normalized growth (locus YNL271C, strain bni1, stronger effect = lower value): 0.917 (active)
normalized growth (locus YNL298W, strain CLA4, stronger effect = lower value): 0.898 (active)
normalized growth (locus YNL307C, strain MCK1, stronger effect = lower value): 0.989
normalized growth (locus YNR052C, strain pop2, stronger effect = lower value): 0.978
normalized growth (locus YOL012C, strain htz1): 0.7
normalized growth (locus YOL147C, strain pex11, stronger effect = lower value): 1.01
normalized growth (locus YOR061W, strain CKA2, stronger effect = lower value): 0.999
normalized growth (locus YOR069W, strain VPS5, stronger effect = lower value): 0.995
normalized growth (locus YOR136W, strain idh2, stronger effect = lower value): 1.02
normalized growth (locus YOR144C, strain elg1, stronger effect = lower value): 0.985
normalized growth (locus YOR184W, strain ser1, stronger effect = lower value): 0.975
normalized growth (locus YOR316C, strain cot1, stronger effect = lower value): 0.977
normalized growth (locus YPL055C, strain LGE1, stronger effect = lower value): 0.973
normalized growth (locus YPR119W, strain clb2, stronger effect = lower value): 0.977
normalized growth (locus YPR141C, strain kar3, stronger effect = lower value): 0.942
normalized growth (locus YPR163C, strain tif3, stronger effect = lower value): 0.985
normalized growth (locus YPR167C, strain met16, stronger effect = lower value): 1.01
normalized growth (strain wtn01, stronger effect = lower value): 0.987
